Test results taken from PubChem BioAssay (NCI).
About 83,000 compounds went through this panel and 20% of them were active in at least one assay; those are over-represented in the sample as a whole.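 48-hour exposure, single concentration, 96-well plates; percent growth endpoint where 0 means no net growth. Active: below 10.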 Unmarked numbers belong to inactive results. The source made the active and inactive calls.

Experiments:
Assay in all cases: NCI-60 one-dose screen, 48 h (100 = growth as untreated, 0 = no growth, -100 = all killed)
Settings in all cases: 10 µM unless noted
[1] = system: HCT-15 colon
[2] = system: HT29 colon
[3] = system: SNB-75 CNS
[4] = system: SNB-19 CNS
[5] = system: U251 CNS
[6] = system: PC-3 prostate
[7] = system: SK-MEL-5 melanoma
[8] = system: UACC-62 melanoma
[9] = system: LOX IMVI melanoma
[10] = system: SK-MEL-28 melanoma
[11] = system: SK-MEL-2 melanoma
[12] = system: EKVX NSCLC
[13] = system: SN12C renal
[14] = system: UO-31 renal
[15] = system: TK-10 renal
[16] = system: ACHN renal
[17] = system: CAKI-1 renal
[18] = system: A498 renal
[19] = system: CCRF-CEM leukemia
[20] = system: MOLT-4 leukemia

Compound | growth [1] | growth [2] | growth [3] | growth [4] | growth [5] | growth [6] | growth [7] | growth [8] | growth [9] | growth [10] | growth [11] | growth [12] | growth [13] | growth [14] | growth [15] | growth [16] | growth [17] | growth [18] | growth [19] | growth [20]
CSCCC(NC(=O)c1ccccc1)C(=O)N/N=C1\S/C(=C/c2ccc(Cl)cc2)C(=O)N1C (stereo not given) | 96.4% | 91.4% | 57.8% | 68.1% | 64.2% | 84.9% | 82.9% | 91.1% | 89.3% | 85.9% | 97.4% | 92.7% | 97.3% | 90.6% | 105% | 76.5% | 117% | 103% | 4.24% (active) | 66.8%
C=CC(=O)NCCOc1cccc(Nc2cc(NCCCNC(=O)C3CCC3)c(Br)cn2)c1 | 1.43% (active) | -15.2% (active) | -69.2% (active) | 5.36% (active) | 0.984% (active) | 5.12% (active) | -41.4% (active) | -34.7% (active) | -25.3% (active) | -11.9% (active) | -43.8% (active) | -13.6% (active) | 3.07% (active) | -42.2% (active) | -43.4% (active) | 7.24% (active) | -38.2% (active) | -54% (active) | 1.92% (active) | -10.5% (active)
COc1cc(C(=O)c2c(N)ncn2-c2ccccc2)cc(OC)c1OC | 82.6% | 93.7% | 90.7% | 89.6% | 95% | 78.5% | 89.5% | 70.3% | 91.9% | 91.7% | 104% | 102% | 88.2% | 81.2% | 106% | 102% | 92.3% | 90.2% | 92.5% | 109%
O=C1c2cccnc2C(=O)c2c1c(C(=O)OCCCN1CCCCC1)c1ccccn21 | -55.5% (active) | -24.2% (active) | -88.7% (active) | -38.2% (active) | -31% (active) | -18.2% (active) | -96.2% (active) | -51.2% (active) | -67.2% (active) | -20.3% (active) | -47.3% (active) | -15.6% (active) | -57.6% (active) | -19.5% (active) | -11.1% (active) | -55.2% (active) | -24% (active) | 11.1% | -17% (active) | -7.64% (active)
O=C1NC(=C(Cl)Cl)/C(=N/S(=O)(=O)NCCc2c[nH]c3ccccc23)N1 | 98.6% | 15% | 78.5% | 53.9% | 33.8% | 83.5% | 74.3% | 61.2% | 29.8% | 84% | 46.2% | 101% | 35.2% | 71.6% | 109% | 88.4% | 83.7% | 71.5% | 7.47% (active) | 18%
CCOC(=O)NN1CC(O)=C(c2nc(-c3ccc(Br)cc3)cs2)C1=N | 115% | 108% | 101% | 98.7% | 113% | 85.2% | 103% | 110% | 106% | 113% | 128% | 104% | 161% | 87% | 116% | 111% | 92.9% | 93.4% | 86.2% | 75.9%
C=CC(C)(O)CC/C=C(\CO)C(=O)OC1C(C)OC(O[C@](C)(C=C)CC/C=C(\CO)C(=O)O[C@H]2C[C@@]3(C(=O)OC4OC(CO)C(O)C(O)C4OC4OC(C)C(OC5OC(CO)C(O)C5O)C(OC5OC(CO)C(O)C(O)C5O)C4O)C(CC2(C)C)C2=CCC4[C@@]5(C)CC[C@H](OC6OC(COC7OC(C)C(O)C(O)C7OC7OCC(O)C(O)C7O)C(O)C(O)C6NC(C)=O)C(C)(C)C5CC[C@@]4(C)[C@]2(C)C[C@H]3O)C(O)C1O (stereo not given in full) | 66.3% | 21.5% | -34.9% (active) | -54.1% (active) | -84.5% (active) | -68.9% (active) | 74.6% | -11% (active) | -36.7% (active) | -90.3% (active) | -73.8% (active) | -6.51% (active) | -30.1% (active) | -57.7% (active) | -83% (active) | -87.7% (active) | -70% (active) | -81% (active) | -17.1% (active) | -21.5% (active)
c1ccc2cc(Cn3c[n+](Cc4ccc5ccccc5c4)c4ccccc43)ccc2c1 | 53.6% | -80.6% (active) | -7.06% (active) | -20.1% (active) | -90.3% (active) | -19.4% (active) | -98.1% (active) | -70.1% (active) | -93.9% (active) | -28.9% (active) | -61.7% (active) | 13.9% | 5.14% (active) | 53.6% | -72% (active) | 46.2% | 84.7% | -2.59% (active) | -13.1% (active) | -27.1% (active)
CCC(C)Nc1ccc(NC(C)CC)cc1 (stereo not given) | 97.7% | 71.5% | 83.2% | 101% | 87.9% | 80.7% | 100% | 87.1% | 74% | 104% | 91.6% | 86% | 19.8% | 84.4% | 107% | 85.5% | 96.2% | 97.5% | 79% | 59.1%
CC(CN)[C@@H]1CC[C@]2(CO)CC[C@]3(C)[C@H](CC[C@@H]4[C@@]5(C)CCC(N)C(C)(C)[C@@H]5CC[C@]43C)[C@@H]12 (stereo not given in full) | -75.4% (active) | -85.9% (active) | 52.2% | 5.3% (active) | -88.4% (active) | -76.2% (active) | 57.5% | 104% | -72.1% (active) | -39.8% (active) | 81.6% | -44.7% (active) | 25.5% | 0.963% (active) | 57.7% | 17.7% | 33.7% | 92.2% | -32.1% (active) | -35.1% (active)
N#CCC1=NC(c2cccs2)=Nc2ccccc2S1 | 109% | 89.5% | 94% | 87.9% | 87.7% | 71.1% | 93.8% | 70.1% | 99.1% | 88.4% | 96.9% | 105% | 86.6% | 79.1% | 117% | 98.2% | 95.6% | 90.9% | 90.8% | 92.5%
Cc1ccccc1CNc1c2ccccc2nc2ccccc12 | 14.6% | 8.87% (active) | 45.3% | 27.1% | 21.3% | 25.6% | 33.9% | 46.7% | 9.12% (active) | 58.3% | 40.2% | 38.4% | 24.3% | 15.5% | 38.7% | 11.6% | 25.1% | -2.25% (active) | 17.6% | 8.85% (active)
NS(=O)(=O)c1ccc(N/C=C/C(=O)c2cc3ccccc3oc2=O)cc1 | 93.5% | 108% | 76.1% | 103% | 97.2% | 93.7% | 92.6% | 93.7% | 93% | 111% | 109% | 84% | 96% | 62.4% | 125% | 99.7% | 80.1% | 111% | 108% | 103%
CCOC(=O)N1CCN(S(=O)(=O)c2oc(-c3ccc(Cl)cc3)nc2C#N)CC1 | -8.32% (active) | 79.3% | 87.9% | 98.3% | 95.9% | 93% | 97.4% | 98.8% | 10.8% | 105% | 83.8% | 101% | 92.6% | 81.5% | -27% (active) | 76.1% | 101% | 126% | 1.71% (active) | 5.33% (active)
